Assay outcomes from PubChem BioAssay.
Shown are actives, neighbours in structure and some others; about 4.6% of the full set was active somewhere.
Vaccinia Venus: vaccinia inhibition (Venus reporter); Vaccinia virus Venus reporter expression, fluorescence; Potency, µM (highest dose often 36.5 µM), for the others: top-dose activity change, negative = inhibition, actives largely listed as inhibitors; 330,000 tested, 0.46% active; AID 720580; calls by dose curve; tested in A549 cells; also: nearly all actives have a fitted effect of over 30% in size
HCV inhibitor: HCV inhibition; Huh7.5.1 HCVcc-Cre infection, luciferase reporter, 44 h; Potency, µM (titrated, usually from 41.8 µM), for inactives: top-dose activity change, negative = inhibition, actives largely listed as inhibitors; 340,000 tested, 3.4% active; AID 651820; active = well fitted inhibition curve with a large enough effect; inconclusive = small, poorly fitted or top-dose-only effect, or another doubt; inactive = no such curve, though single readings can be large or run the other way
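Antiviral activity was scored by luciferase reporter output from cells infected with HCVcc-Cre (~0.5 moi) in presence of compound, 44 h infection period, cells seeded 1,000/well 4 h prior.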
MARV entry inh: blocks Marburg virus binding to or entry into cells; Marburg virus pseudotyped entry inhibition, cell reporter; Potency, µM (highest dose often 37.8 µM), for the others: top-dose activity change, negative = inhibition, hits mostly inhibitors; 300,000 tested, 1.8% active; AID 540276; calls by dose curve; tested in HEK293 cells
Lassa entry inh: blocks Lassa virus binding to or entry into cells. Lassa virus pseudotype entry inhibition, cell reporter. 300,000 tested, 1.2% active. AID 540256. Potency, µM (titrated, usually from 37.9 µM), without a hit: at the highest dose activity change, negative = inhibition, most hits filed as inhibitors; calls by dose curve; tested in HEK293 cells; also: nearly all actives have a fitted effect of over 50% in size
Vaccinia mCherry: inhibitors of vaccinia virus infection (mCherry reporter signal). AID 720579. Potency, µM (titrated, usually from 36.5 µM), for the others: at the highest dose activity change, negative = inhibition, most hits filed as inhibitors. 310,000 tested, 0.63% active. Vaccinia virus mCherry reporter infection, fluorescence; calls by dose curve; tested in A549 cells; also: nearly all actives have a fitted effect of over 35% in size
Numbers without * were called inactive; i = inactive; ? = inconclusive; . = no result shown; [ ] = another dose, or the depositor's remark. % is scaled to controls: 0 for no effect and ±100 for the full control effect; potency is read from the fitted curve at half-maximal effect.

SMILES	Vaccinia Venus	HCV inhibitor	MARV entry inh	Lassa entry inh	Vaccinia mCherry
Cc1nc(NC(=O)c2ccc(Cl)cc2)nc2cc3c(cc12)OCO3	-28%	6%	29%	6%	-12%
C=C(C)Cc1c(C)c(C#N)c2[nH]c3ccccc3n2c1=O	-26%	?	13µM*	?	-19%
COc1ccc(CN2CCc3ccc(NC(=O)CCc4ccccc4OC)cc3C2)c(O)c1	-30%	8.9µM*	?	?	?
CCN(c1ccccc1)S(=O)(=O)c1cc(NC(=O)Nc2ccccc2C#N)ccc1Cl	-29%	?	16%	-2%	?
CC(C)(C)NCC(O)C1=C(Cl)CCCC1 (stereo not drawn)	.	.	15%	.	.
Cc1ccc(CNC(=O)COC(=O)c2cc3c(s2)CCC(C)C3)cc1 (stereo not drawn)	-9%	0%	?	7.9µM*	-12%
CCOC(=O)c1ccc(Nc2nc3ccccc3nc2NS(=O)(=O)c2ccc(Cl)cc2)cc1	?	.	.	-16%[46.1 µM]	10µM*
CCCCn1c(/N=C/c2ccccc2NS(=O)(=O)c2ccc(C)cc2)nc2ccccc21	-18%	18%	?	?	-8%
CCCCN(CC)c1nc(-c2ccncc2)nc2ccccc12	-26%	5.6µM*	?	0%	-28%
CCOc1ccc(Oc2ccc(NS(=O)(=O)c3cc(C(=O)O)ccc3Cl)cc2)cc1	.	-3%	.	.	.
Nc1ccc(C#Cc2cncnc2Nc2ccc(OCc3cccc(F)c3)c(Cl)c2)cc1	.	.	.	3.1µM*	.
Cn1ncc2c(NCc3ccccc3Cl)nc(NCCO)nc21	-7%	.	.	-11%[46.1 µM]	-11%
Cc1cc(/C=N/n2cnnc2)c(C)n1-c1ccc(OCc2ccc(Cl)cc2Cl)cc1	?	5.6µM*	8.9µM*	7.1µM*	.
CCc1c(N)nc(N)nc1Nc1ccc(C)c(C)c1	-21%	-25%	?	2%[46.1 µM]	?
CNS(=O)(=O)c1cccc(C(=O)OCC(=O)c2cc(C)n(CC3CCCO3)c2C)c1 (stereo not drawn)	-16%	?	?	13µM*	7%
Cc1nc2c(ccc3c2ccc2nc(C)sc23)s1	-6%	13%	?	9%	.
CCCCN(CC)Cc1ccc(CNC(=O)Nc2ccc(F)cc2)o1	.	11µM*	2%	6%	.
O=C1OC(c2ccccc2)(c2ccc3cc(O)ccc3c2)c2ccccc21 (stereo not drawn)	?	?	5.6µM*	-28%[46.1 µM]	7.9µM*
CN(C)c1ccc(C(=O)N2CCCC(Cn3cc(C(=O)N4CCCC4)nn3)C2)cc1 (stereo not drawn)	-13%	.	.	.	i
CCOC(=O)c1c(C)[nH]c(C(=O)N/N=C/c2cc([N+](=O)[O-])ccc2O)c1C	-9%	11µM*	?	6.5µM*	i
Cc1ccc(NC(=O)c2cc3c([nH]c2=O)CC(c2ccccc2)CC3=O)cc1 (stereo not drawn)	8%	.	.	.	44%
CCCNC(=O)OC[C@H]1O[C@H](CCO/N=C(\C)CCN2CCCCc3nc(C)c(C)cc32)C=C[C@@H]1Oc1ccc(OC)cc1	.	.	-26%[14.2 µM]	.	.
CN(C(=O)c1cc2nc(-c3ccc4c(c3)OCO4)cc(C(F)(F)F)n2n1)c1ccc(OC(F)(F)F)cc1	-8%	.	23%[46.1 µM]	28%[46.1 µM]	-1%
O=C(O)c1ccccc1N/N=C\c1ccnc2ccccc12	-13%	6%	4µM*	?	.
COc1ccc(C(=O)O/N=C(\N)Cc2cccs2)cc1OC	-24%	?	?	1.8µM*	-19%
SMILES	Vaccinia Venus	HCV inhibitor	MARV entry inh	Lassa entry inh	Vaccinia mCherry
CCOc1ccc(NC(=S)NC(=O)/C=C/c2ccc(OC)c(OC)c2)c([N+](=O)[O-])c1	-16%	-26%	15µM*	?	i
COc1cc(CNC23CC4CC(CC(C4)C2)C3)ccc1OCc1ccccc1	-7%	-27%	5µM*	20%[46.1 µM]	i
Cc1cc(/C=C2/C(=O)NN(c3ccccc3)C2=O)c(C)n1-c1cccc(O)c1	-9%	?	?	4µM*	-9%
Cc1ccc(NC(=O)Cc2ccccc2F)cc1S(=O)(=O)N1CCCCCC1	.	11µM*	.	.	.
CCCCOc1ccc(NC(=O)CN2CCN(C(=O)OCC)CC2)cc1	-8%	-4%	0%	3.5µM*	-11%
COC(=O)c1cn(-c2ccccc2)nc1-c1ccncc1	0%	0%	-4%[46.1 µM]	0%	-6%
CCOC(=O)N1CCc2c(sc3c2c(=O)n(CCc2ccccc2)c(=O)n3CC(=O)Nc2ccc(C)cc2)C1	-5%	.	8%[46.1 µM]	8%[46.1 µM]	-17%
COc1ccccc1C(=O)O/N=C(\N)c1ccccc1Cl	.	-14%	?	?	.
CCN(Cc1ccc(O)cc1)CC1CCCN(CCc2cccc(F)c2)C1 (stereo not drawn)	.	8.9µM*	.	.	.
COc1cccc(CNC(=O)Cn2c(=O)ccc3cc(S(=O)(=O)N4CCC(C)CC4)ccc32)c1	-14%	.	.	24%[46.1 µM]	-15%
Cc1cc(N(C)C)cc(C)c1C=O	-11%	.	.	.	-12%
